Compound activity: PubChem, National Center for Advancing Translational Sciences (NCATS)
A selection: hits, their analogues and other compounds. The true share with any hit is near 7.9%.
HCMV antiviral: blocks human cytomegalovirus replication. HFF cells, HCMV-luciferase reporter, 72 h; active compounds read low. activity change, negative = inhibition, % at 57.5 µM. 4.5% of 410,000 active; in the data active = activity change below about -60%; inconclusive = no clear call, values can overlap the other calls; inactive = above about -39%
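Steps: HFFs plated, 16 h 37C; compounds added; HCMV-luciferase added to MOI 1 PFU/cell; 72 h 37C; OneGlo reagent, 5 min room temperature; luminescence read, normalized to controls.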
FMDV antiviral: foot and mouth disease virus antiviral activity. FMDV antiviral cell-based qHTS. Potency, µM (doses to about 57.9 µM), inactives show at the highest dose activity change, negative = inhibition, most hits filed as inhibitors. 1.2% of 410,000 active. AID 1159524; calls by dose curve; tested in HEK293T cells; note: read-out not given here; potency is the fitted concentration of half-maximal effect; nearly all actives have a fitted effect of over 45% in size
Lassa entry inh: inhibitors of Lassa virus binding or cell entry; Lassa virus pseudotype entry inhibition, cell reporter; Potency, µM (highest dose often 37.9 µM), for the others: at the highest dose activity change, negative = inhibition, most hits filed as inhibitors; 1.2% of 300,000 active; calls by dose curve; tested in HEK293 cells; note: potency is the fitted concentration of half-maximal effect; nearly all actives have a fitted effect of over 50% in size
HCV inhibitor: HCV inhibition; Huh7.5.1 HCVcc-Cre infection, luciferase reporter, 44 h; Potency, µM (doses to about 41.8 µM), inactives show top-dose activity change, negative = inhibition, hits mostly inhibitors; 3.4% of 340,000 active; AID 651820; active = well fitted inhibition curve with a large enough effect; inconclusive = small, poorly fitted or top-dose-only effect, or another doubt; inactive = no such curve, though single readings can be large or run the other way; note: potency is the fitted concentration of half-maximal effect
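HCVcc-Cre virus at an moi near 0.5 was added right after compound to cells cultured 4 h from seeding (1,000 cells/well). Luciferase activity was determined 44 h later, 15 min after substrate addition at RT.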
Marburg entry inh: Marburg virus entry inhibition | Marburg virus pseudotyped entry inhibition, cell reporter | 1.8% of 300,000 active | Potency, µM (series often up to 37.8 µM), inactives show at the highest dose activity change, negative = inhibition, most hits filed as inhibitors; calls by dose curve; tested in HEK293 cells; note: potency is the fitted concentration of half-maximal effect
Starred values were filed as active, the others as inactive; ? = inconclusive; . = no result given; ! = not confirmed by another sample; [ ] = dose if it differs, or a comment. % is set by controls: 0 for no effect and ±100 for the full control effect.

SMILES | HCMV antiviral | FMDV antiviral | Lassa entry inh | HCV inhibitor | Marburg entry inh
CCOC(=O)C1CCCN(Cc2c(F)cccc2Cl)C1 (centres undefined) | -75* | -8% | 2% | 24% | -3%
CNC(=O)C1CCC(Cn2c(=O)c3sccc3n(Cc3cc(C)ccc3C)c2=O)CC1 (centres undefined) | 1 | -9% | -1%[46.1 µM] | . | .
CCOC(=O)c1c(-c2ccc(C)o2)csc1NC(=S)NC(=O)c1cccs1 | ? | -20% | 23µM* | ? | ?
Cn1c(=N)n(CC(=O)c2ccccc2)c2ccccc21 | -15 | 0% | 7.1µM* | -17% | 2µM*
CC1CCCCC1NC(=O)CC1Oc2ccccc2NC1=O (centres undefined) | -66* | -24% | . | 4% | .
C#CCn1c2ccccc2c2nc3ccccc3nc21 | 2 | 0% | ? | 20% | ?
O=C1C(Br)=C(c2ccccc2)C(c2ccccc2)=C1c1ccccc1 | . | 3.5µM* | ? | 6.3µM* | ?
COC(=O)NC(CC(C)=O)c1cccc(C(F)(F)F)c1 (centres undefined) | . | . | . | . | 0%
CN(Cc1ccco1)c1ncnc2ccc(-c3ccc4c(ccn4C)c3)cc12 | -99* | -27% | . | . | .
O=C(COC(=O)c1c2c(nc3ccccc13)CCCC2)c1cccs1 | -8 | ? | -14% | ? | 7%
Cc1cc(-c2nnc3n2N=C(c2ccccc2)CS3)n[nH]1 | -18 | -6% | -17% | ? | 0%[14.2 µM]
CN(C(=O)Cn1cnc2onc(-c3ccc(F)cc3)c2c1=O)c1ccccc1Cl | -6 | -12% | 12%[46.1 µM] | . | .
Fc1ccc(-c2cnn3c(-c4cccs4)ccnc23)cc1 | 303 | -53% | 10µM* | ? | ?
Cc1ccc(C(=O)Cn2c(=N)n(N)c3ccccc32)cc1 | 39 | 40µM* | . | -7% | .
CCOC(=O)C1(C(=O)OCC)CC2=C(C=CC3=C(C=C2)CC(C(=O)OCC)(C(=O)OCC)C3)C1 | . | . | . | . | 6%[14.2 µM]
COc1cc(/C=N/NC(=O)CCn2c3ccccc3c3ccccc32)ccc1O | ? | . | ? | 7.9µM* | -22%
O=C(CCNC(=O)c1ccc([N+](=O)[O-])cc1)NCc1ccco1 | -72* | -18% | . | 16% | .
Cc1nnc(SCC(=O)c2cc(C)n(-c3c(C)n(C)n(-c4ccccc4)c3=O)c2C)s1 | -1 | -13% | 4% | -2% | -14%
COc1ccc(NC(=O)Cn2nnc(C(=O)NCCc3ccccc3)c2N)cc1 | -64*! | 5% | -28%[46.1 µM] | -6% | 9%[46.1 µM]
COc1ccc(OC)c(S(=O)(=O)N2CCN(c3ccc(F)cc3)CC2)c1 | -16 | 18% | . | -6% | .
COc1ccc(S(=O)(=O)N2CCC(C(=O)NCCC(=O)NCc3cccnc3)CC2)cc1 | -12 | -11% | . | . | .
O=C(Nc1ccc(Cl)cc1)c1cc2c(cc1O)[nH]c1ccccc12 | -81* | ? | ? | ? | 7.9µM*
Cc1cc(S(=O)(=O)NCc2ccncc2)c(C)cc1Br | -87* | -3% | ? | . | ?
O=C(Nc1ccccc1Cl)c1cc(C2CCCCN2C(=O)CCCc2ccccc2)on1 (centres undefined) | 28 | -17% | . | . | .
Cc1cc(C)c(S(=O)(=O)Nc2ccc3c4c(cccc24)CC3)c(C)c1 | -100* | 6% | 1µM* | ? | ?
SMILES | HCMV antiviral | FMDV antiviral | Lassa entry inh | HCV inhibitor | Marburg entry inh
COc1ccc(S(=O)(=O)N(C)C)cc1NC(=O)COC(=O)Cn1cnc2ccccc2c1=O | 4 | -3% | . | 8% | .
CCN1C(=NCc2ccc3c(c2)OCO3)NC(CCc2ccccc2)C(C(=O)OC)=C1C (centres undefined) | . | . | ? | . | -30%[14.2 µM]
COC(=O)N/N=C/c1cn(CCOc2ccccc2OC)c2ccccc12 | . | -21% | . | -3% | .
COc1ccccc1CNC(=O)CCCc1nnc2n(C)c(=O)c3sccc3n12 | 0 | -20% | . | -5% | .
Cc1ccc(NC(=O)CSc2nc3ccccc3c(=O)n2CCCN2CCCCC2)cc1C | 7 | -19% | 21µM* | 14µM* | ?
CC[C@@H]1C=C(C(=O)O)[C@H](c2ccc3c(c2)OCO3)N1S(=O)(=O)c1ccc(C)cc1 | 36 | -11% | . | 32µM* | .
CC[C@]12c3[nH]c4ccc(Cl)cc4c3CCN1C(=O)[C@@H](CC(=O)NCc1cccc(C(F)(F)F)c1)C[C@@H]2C(=O)N1CCN(C(=O)C2CC2)CC1 | -20 | ? | . | 35µM* | .
